# Results reported in PubChem BioAssay (NCATS).
# “And” between values parts separate entries of the source, which are not always exact repeats. Equal entries are not always repeated. Records with an inconclusive call do not appear. Values without a mark were called inactive. The source made the active and inactive calls. The call rests on the fitted dose curve; in most records, active means well fitted cell-killing curve with a large enough effect; inconclusive means small, poorly fitted or top-dose-only effect; inactive means no such curve, though single readings can be large or run the other way.
# Assay: qHTS of pediatric cancer cell lines to identify multiple opportunities for drug repurposing: Primary screen for Rh30 cells (AID 1347107); further: nearly all actives have a fitted effect of over 75% in size
# Settings: Rh30 rhabdomyosarcoma viability, CellTiter-Glo luminescence, 48 h; series mostly up to 46 µM; activity change, negative = cytotoxic: at the top concentration
# Procedure, shortened: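 Cells (500-1,000/well) in growth media were settled 5 h at 37 degrees C, then given compounds for 48 h. Viability was read as CellTiter-Glo luminescence. Primary runs used MIPE at 11 points (0.78 nM-46 µM) and NPC at 8 points (0.59 nM-46 µM); follow-ups used 11 points.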
# On the % scale 0 is the no-effect control and ±100 the full control effect; potency means the concentration at half of the fitted maximal effect.
Compound,"activity change, negative = cytotoxic",Potency
OCc1ccc(-c2nn(Cc3ccccc3)c3ccccc23)o1,6.42%,
O=C(O)c1ccc(-n2nc(-c3ccccc3O)nc2-c2ccccc2O)cc1,0.643%,
CCC(=O)O[C@]1(C(=O)SCF)[C@H](C)C[C@H]2[C@@H]3C[C@H](F)C4=CC(=O)C=C[C@]4(C)[C@@]3(F)[C@@H](O)C[C@@]21C,,inactive
NC(=O)c1cccnc1,,inactive
Cc1nnc(NS(=O)(=O)c2ccc(N)cc2)s1,7.09%,
COC(=O)Nc1nc2ccc(S(=O)c3ccccc3)cc2[nH]1 (stereo not drawn),,inactive
N=C(N)c1ccc(OCCCCCOc2ccc(C(=N)N)cc2)cc1,4%,
Cc1c(-c2ccc(O)cc2)n(Cc2ccc(OCCN3CCCCCC3)cc2)c2ccc(O)cc12,8.09%,
COc1ccc2cc3[n+](cc2c1OC)CCc1cc2c(cc1-3)OCO2,,inactive
CCC(C)(C)c1ccc(CC(C)CN2C[C@@H](C)O[C@@H](C)C2)cc1 (stereo partly drawn),,inactive
CNCC[C@H](Oc1cccc2ccccc12)c1cccs1,8.38%,
O[C@@H](CNC[C@H](O)[C@H]1CCc2cc(F)ccc2O1)[C@@H]1CCc2cc(F)ccc2O1,,inactive
CN(C)c1ccc(C(=C2C=CC(=[N+](C)C)C=C2)c2ccc(N(C)C)cc2)cc1,,11.9 µM (active) and 5.9 µM (active)
COc1ccc(C(=O)CC(=O)c2ccc(C(C)(C)C)cc2)cc1,13.4%,
O=S(=O)(c1cccc2cnccc12)N1CCCNCC1,,inactive
COc1cc2c(Nc3ccc(Br)cc3F)ncnc2cc1OCC1CCN(C)CC1,12.2%,
CNS(=O)(=O)CCc1ccc2[nH]cc(C3CCN(C)CC3)c2c1,,inactive
C[C@@H](NCCCc1cccc(C(F)(F)F)c1)c1cccc2ccccc12,3.34%,
CCOC(=O)c1ccc(C#Cc2ccc3c(c2)C(C)(C)CCS3)nc1,,inactive
S=P(N1CC1)(N1CC1)N1CC1,23.1% [at 92.7 µM],
COC(=O)Nc1nc2ccc(C(=O)c3ccccc3)cc2[nH]1,4.8%,
Nc1nc(F)nc2c1ncn2[C@@H]1O[C@H](CO)[C@@H](O)[C@@H]1O,-6.41%,
CCOC(=O)[C@H](CCc1ccccc1)N[C@H]1CS[C@H](c2cccs2)CN(CC(=O)O)C1=O,15.4%,
CC(C)(C)NC(=O)[C@H]1CC[C@H]2[C@@H]3CC[C@H]4NC(=O)C=C[C@]4(C)[C@H]3CC[C@]12C,5.07%,
COc1cc2ncnc(Nc3cccc(Cl)c3)c2cc1OC,-4.03%,
CN(Cc1cc(Br)cc(Br)c1N)C1CCCCC1,,inactive
Cc1cccc(N(C)C(=S)Oc2ccc3ccccc3c2)c1,,inactive
CC(C)Cn1cnc2c(N)nc3ccccc3c21,19.8% [at 16.1 µM],
